Measured values taken from the supplement of paper PMC9694430.

These compounds were tested on LOC_OS01G51400-cb002 (assay: thermal shift delta Tm vs DMSO control; higher = stronger stabilization (binding)). Conditions: 12.5 µM; protein concentration 2 µM.
Method in brief: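 Rice kinase domain constructs, made in E. coli and purified, were placed in 96-well plates at 2 μM in 19.5 μl of 100 mM potassium phosphate pH 7.5, 150 mM NaCl, 10% glycerol and 5 × SYPRO Orange, with compound in DMSO. A temperature ramp from 25°C to 95°C at 0.05°C/s was used for differential scanning fluorimetry. The melting temperature shift is a triplicate mean compared with DMSO-only protein, derived from Boltzmann fits.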
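Also: purified Escherichia coli-expressed rice kinase domain construct.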

Question: How did the “thermal shift delta Tm” value turn out when `CCOc1cc2ncc(C#N)c(Nc3ccc(OCc4ccccn4)c(Cl)c3)c2cc1NC(=O)/C=C/CN(C)C` [Neratinib (HKI-272)] was run?
Answer: 0.27 °C

Question: For `COc1cc2nccc(Oc3ccc(NC(=O)Nc4cc(C)on4)c(Cl)c3)c2cc1OC` [Tivozanib (AV-951)], which “thermal shift delta Tm” value is on record?
Answer: -0.16 °C

Question: `O=C1NC(=O)C(c2ccccc2[N+](=O)[O-])=C1Nc1ccc(O)c(Cl)c1` was tested. Which “thermal shift delta Tm” value did it give?
Answer: 0.04 °C

Question: How did the “thermal shift delta Tm” value turn out when `Cc1c(C(=O)N2CCOc3ccc(-c4ccc(N)nc4)cc3C2)ccc(S(C)(=O)=O)c1F` was run?
Answer: 0.26 °C

Question: `Cn1nccc1Nc1nccc(-c2ccn([C@H](CO)c3ccc(Cl)c(F)c3)c(=O)c2)n1` was tested. Which “thermal shift delta Tm” value did it give?
Answer: 0.59 °C

Question: For `COc1cc2c(N3CCN(C(=O)Nc4ccc(OC(C)C)cc4)CC3)ncnc2cc1OCCCN1CCCCC1` [Tandutinib (MLN518)], which “thermal shift delta Tm” value is on record?
Answer: 0.02 °C

Question: With `C[C@@H]1COCCN1c1cc(=O)n2c(n1)N(Cc1cncc(Cl)c1)[C@H](C(F)(F)F)CC2` as the compound, how does the “thermal shift delta Tm” value read?
Answer: 0.31 °C

Question: For `COc1ccc(F)c(F)c1C(=O)c1cnc(NC2CCN(S(C)(=O)=O)CC2)nc1N`, which “thermal shift delta Tm” value is on record?
Answer: -0.07 °C

Question: With `O=C(NCc1ccccc1)c1csc(Nc2ccncn2)n1` [Thiazovivin] as the compound, how does the “thermal shift delta Tm” value read?
Answer: 0.24 °C

Question: `CCN(CC)CCCCNc1ncc2cc(-c3cc(OC)cc(OC)c3)c(NC(=O)NC(C)(C)C)nc2n1` was tested. Which “thermal shift delta Tm” value did it give?
Answer: 0.23 °C

Question: For `O=c1cc(N2CCOCC2)oc2c(-c3ccc4c(c3)OCCO4)csc12`, which “thermal shift delta Tm” value is on record?
Answer: 0.47 °C

Question: For `Nc1ccc(C(=O)Nc2cccc(-c3nc(N4CCOCC4)c4oc5ncccc5c4n3)c2)cn1`, which “thermal shift delta Tm” value is on record?
Answer: 0.29 °C

Question: With `O=C(NC[C@H](O)CO)c1ccncc1Nc1ccc(I)cc1F` as the compound, how does the “thermal shift delta Tm” value read?
Answer: -0.03 °C

Question: With `CCOc1cc2ncc(C#N)c(Nc3ccc(F)c(Cl)c3)c2cc1NC(=O)/C=C/CN(C)C` [Pelitinib (EKB-569)] as the compound, how does the “thermal shift delta Tm” value read?
Answer: 0.03 °C

Question: Which “thermal shift delta Tm” value does the source give for `COc1cc2ncnc(Nc3ccc(Cl)cc3F)c2cc1OC` here?
Answer: 0.46 °C

Question: Which “thermal shift delta Tm” value does the source give for `Cc1cc(Nc2ncnc3ccc(NC4=NC(C)(C)CO4)cc23)ccc1Oc1ccn2ncnc2c1` [Irbinitinib (ARRY-380, ONT-380)] here?
Answer: -3.07 °C

Question: `CC1(C)CNc2cc(NC(=O)c3cccnc3NCc3ccncc3)ccc21` [Motesanib Diphosphate (AMG-706)] was tested. Which “thermal shift delta Tm” value did it give?
Answer: -0.07 °C

Question: For `COC(=O)Nc1ccc(-c2nc(N3CCOCC3)c3cnn(C4CCN(C(=O)OC)CC4)c3n2)cc1`, which “thermal shift delta Tm” value is on record?
Answer: -0.05 °C

Question: For `COc1cc(C(=O)N2CCC(N3CCN(C)CC3)CC2)ccc1Nc1ncc2c(n1)N(C)c1ccccc1C(=O)N2C`, which “thermal shift delta Tm” value is on record?
Answer: -0.06 °C

Question: For `C=C(C)[C@@H]1CC[C@]2(C)CC[C@]3(C)[C@H](CC[C@@H]4[C@@]5(C)CC[C@H](O)C(C)(C)[C@@H]5CC[C@]43C)[C@@H]12` [Lupeol], which “thermal shift delta Tm” value is on record?
Answer: -0.11 °C

Question: Which “thermal shift delta Tm” value does the source give for `Oc1cccc(-c2nc(N3CCOCC3)c3oc4ncccc4c3n2)c1` here?
Answer: 0.21 °C

Question: Which “thermal shift delta Tm” value does the source give for `CCn1c(N)c(C(=O)NC)c(=O)c2ccc(C#CC(C)(O)COC)nc21` (configuration not stated) here?
Answer: 0.37 °C

Question: `CCOc1cc(C(=O)N2CCC(N3CCN(C)CC3)CC2)ccc1Nc1ncc2c(n1)N(C1CCCC1)c1ccccc1C(=O)N2C` was tested. Which “thermal shift delta Tm” value did it give?
Answer: -0.1 °C

Question: With `Cc1ccc(NC(=O)c2cccc(C(C)(C)C#N)c2)cc1Nc1ccc2ncn(C)c(=O)c2c1` as the compound, how does the “thermal shift delta Tm” value read?
Answer: 0.61 °C

Question: For `Nc1ccc(-c2ccc3ncc4ccc(=O)n(-c5cccc(C(F)(F)F)c5)c4c3c2)cn1` [Torin 2], which “thermal shift delta Tm” value is on record?
Answer: 0.41 °C

Question: Which “thermal shift delta Tm” value does the source give for `CCN(CC)CCCC(C)Nc1ccnc2cc(Cl)ccc12` (configuration not stated) [Chloroquine Phosphate] here?
Answer: 0 °C

Question: `C[C@@H](N)[C@H]1CC[C@H](C(=O)Nc2ccncc2)CC1` was tested. Which “thermal shift delta Tm” value did it give?
Answer: 0.29 °C

Question: For `COc1cc(N2CCC(N(C)C)CC2)ccc1Nc1ncc(Cl)c(Nc2ccccc2P(C)(C)=O)n1`, which “thermal shift delta Tm” value is on record?
Answer: 0.25 °C

Question: For `CCCS(=O)(=O)Nc1ccc(F)c(C(=O)c2c[nH]c3ncc(-c4ccc(Cl)cc4)cc23)c1F` [Vemurafenib (PLX4032, RG7204)], which “thermal shift delta Tm” value is on record?
Answer: 1.03 °C

Question: `CO[C@H]1C[C@@H]2CC[C@@H](C)[C@@](O)(O2)C(=O)C(=O)N2CCCC[C@H]2C(=O)O[C@H]([C@H](C)C[C@@H]2CC[C@@H](OCCO)[C@H](OC)C2)CC(=O)[C@H](C)/C=C(\C)[C@@H](O)[C@@H](OC)C(=O)[C@H](C)C[C@H](C)/C=C/C=C/C=C/1C` [Everolimus (RAD001)] was tested. Which “thermal shift delta Tm” value did it give?
Answer: -0.03 °C

Question: With `COc1ccc(S(=O)(=O)N(CCO)c2ccccc2CN(C)C/C=C/c2ccc(Cl)cc2)cc1` [KN-93 Phosphate] as the compound, how does the “thermal shift delta Tm” value read?
Answer: 0.28 °C

Question: With `CN(C[C@@H]1COCCO1)S(=O)(=O)Nc1ccc2ccc3ncc(-c4cnn(C)c4)cc3c(=O)c2c1` as the compound, how does the “thermal shift delta Tm” value read?
Answer: 0.29 °C

Question: With `COc1ccc(CCNCc2ccc(OCc3ccc(Cl)nc3)c(OC)c2)cc1OC` as the compound, how does the “thermal shift delta Tm” value read?
Answer: -0.03 °C

Question: For `Clc1ccc(C2(c3ccc(-c4cn[nH]c4)cc3)CCNCC2)cc1`, which “thermal shift delta Tm” value is on record?
Answer: 0 °C

Question: `CN(C)Cc1cccc(N/C(=C2\C(=O)Nc3cc(C(N)=O)ccc32)c2ccccc2)c1` was tested. Which “thermal shift delta Tm” value did it give?
Answer: 0.08 °C

Question: Which “thermal shift delta Tm” value does the source give for `CC[C@H](CO)Nc1nc(NCc2ccccc2)c2ncn(C(C)C)c2n1` [Roscovitine (Seliciclib,CYC202)] here?
Answer: 0.03 °C

Question: `Cc1cc(Nc2cc(N3CCN(C)CC3)nc(/C=C/c3ccccc3)n2)n[nH]1` was tested. Which “thermal shift delta Tm” value did it give?
Answer: 0.24 °C
